Measurements from PubChem BioAssay AID624330 (Southern Research Specialized Biocontainment Screening …, 2012).
Among all 340,000 compounds or so, about 2,100 (0.62%) were called active.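 The calls were made as follows: active = first-screen hits whose inhibition reached a set limit at any dose in the follow-up dose series; inconclusive = inhibition above the set first-screen limit but never retested; inactive = the rest.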 Not all results are given here. Measured potencies and affinities stand elsewhere.

Target: Rac GTPase-activating protein 1 (Homo sapiens) (UniProt Q9H0H5)
Assay: blockers of MgcRacGAP-driven Rac1 GTP hydrolysis – biochemical, ADP Hunter fluorescence, primary and confirmatory, confirmation (AID 624330);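 also: fluorescence reports GDP produced by GAP-driven GTP hydrolysis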
Conditions: MgcRacGAP-stimulated Rac1 GTP hydrolysis, at 30 µM, active compounds read high, GST-tagged Rac1 F28L mutant substrate

Sequence of Rac GTPase-activating protein 1 (Homo sapiens) (Q9H0H5 whole entry, looked up): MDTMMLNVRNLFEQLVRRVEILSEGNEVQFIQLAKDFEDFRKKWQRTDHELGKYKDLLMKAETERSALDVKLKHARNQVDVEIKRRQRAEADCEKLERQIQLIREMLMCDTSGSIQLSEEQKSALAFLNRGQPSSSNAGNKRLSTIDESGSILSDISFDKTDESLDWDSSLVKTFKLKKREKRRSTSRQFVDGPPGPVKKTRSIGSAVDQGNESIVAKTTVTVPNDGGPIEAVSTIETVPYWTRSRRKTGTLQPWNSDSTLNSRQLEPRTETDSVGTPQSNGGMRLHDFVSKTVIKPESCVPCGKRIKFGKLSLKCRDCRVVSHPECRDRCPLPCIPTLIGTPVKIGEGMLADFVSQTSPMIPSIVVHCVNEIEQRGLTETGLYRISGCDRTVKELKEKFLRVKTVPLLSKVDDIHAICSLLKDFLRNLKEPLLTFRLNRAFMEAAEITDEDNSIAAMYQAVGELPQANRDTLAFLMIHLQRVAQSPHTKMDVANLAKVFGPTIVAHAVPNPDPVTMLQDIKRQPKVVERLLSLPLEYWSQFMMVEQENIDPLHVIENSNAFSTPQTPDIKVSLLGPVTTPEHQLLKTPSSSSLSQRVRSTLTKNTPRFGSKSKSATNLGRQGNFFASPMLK

inhibition, inactive:
Cc1csc(SC(C)C(=O)NCc2ccc3c(c2)OCO3)n1 (configuration not stated) 6%
Cc1ncc(C[n+]2csc(CCOC(=O)C34CC5CC(CC(C5)C3)C4)c2C)c(N)n1 1.84%
CCOc1ccccc1OCC(=O)Nc1cc(S(=O)(=O)N2CCCCC2)ccc1OC 10.7%
Cn1c(Cc2ccccc2)nnc1SCc1nc2ccccc2c(=O)[nH]1 0.95%
COCC(=O)N1CCC(Oc2ccc(C(=O)N(C)Cc3nccs3)cc2)CC1 3.05%
CSc1ccccc1NC(=O)c1cccc(S(=O)(=O)N2CCN(C)CC2)c1 2.55%
C[C@H]1CCCCO[C@@H](CN(C)S(=O)(=O)c2ccc(F)cc2)[C@@H](C)CN([C@@H](C)CO)C(=O)c2cc(NC(=O)Nc3ccc4c(c3)OCO4)ccc2O1 9.48%
CCN(CC)CCCNC(=S)N1CCn2c(nc3ccccc32)C1 6.61%
O=C(NCC1CCCO1)c1cc([N+](=O)[O-])ccc1Cl (configuration not stated) 2.41%
O=C(CC1CCCC1)NNC(=O)c1ccc(Br)cc1 10.1%
CC1=NOC(=O)/C1=C\c1ccc(-c2cccc(Cl)c2)o1 12.5%
CC1=NN(c2ccc(Cl)c(C(=O)O)c2)C(=O)/C1=C\c1ccc(-c2ccc(C(=O)O)cc2)o1 20.6%
CC1=NOC(=O)/C1=C/c1ccc(-c2ccc(Cl)cc2)o1 13%
CC1=NN(c2ccc(Br)cc2)C(=O)/C1=C/c1ccc(-c2ccccc2C(=O)O)o1 7.93%
CC(=O)NCC1CCCN(Cc2cn(-c3ccccc3)nc2-c2ccc3c(c2)OCO3)C1 (configuration not stated) -2.78%
COc1cccc(/C=N/NC(=O)CNC(=O)c2ccco2)c1O 13.1%
COc1cc(/C=N/NC(=O)c2cccs2)ccc1O 9.66%
COc1ccc(/C=N/NC(=O)CNC(=O)c2cccs2)cc1 2.55%
O=C(CNC(=O)c1ccco1)N/N=C/c1ccc(O)c([N+](=O)[O-])c1 1.55%
O=S(=O)(c1cccc(S(=O)(=O)N2CCCC2)c1)N1CCCCC1 -4.65%
O=C(COC(=O)/C=C/c1cccc(C(F)(F)F)c1)NC(c1ccccc1)c1ccccc1 -0.08%
Cc1oc2ccccc2c1-c1cn2c(n1)SCC2 18.1%
COC(=O)c1[nH]c(C)c(/C(O)=C2\C(=O)C(=O)N(CCN(C)C)C2c2ccccc2OC)c1C (configuration not stated) -0.13%
CC(C)(C)OC(=O)NCC(=O)NCC(=O)OCc1ccccc1 4.89%
CC1(c2cccc(Br)c2)NC(=O)N(CC(=O)Nc2ccc3c(c2)OCO3)C1=O (configuration not stated) 8.04%
NS(=O)(=O)c1ccc(CCNCc2cc(Br)ccc2OCc2ccccc2F)cc1 1.51%
COCC1CCCCN1Cc1cn[nH]c1-c1ccc(OC)cc1OC (configuration not stated) -6.12%
CC(NC(=O)COC(=O)c1cc(=O)c2ccccc2o1)c1ccccc1 (configuration not stated) 2.31%
COc1cccc(CN2CCC(CO)(CC3CCCCO3)CC2)c1 (configuration not stated) 10.7%
OCC1(CC2CCCCO2)CCN(C/C=C/c2ccccc2)CC1 (configuration not stated) 1.66%
COc1ccccc1/C=C/CN1CCC(Oc2ccc(C(=O)N3CCCC3)cc2)CC1 7.28%
COc1ccc(/C=C/CN2CCC(Oc3ccc(C(=O)N4CCCCC4)cc3)CC2)cc1 7.82%
O=C(NCC1CCCO1)c1ccccc1-c1nc(-c2ccc(Cl)cc2)no1 (configuration not stated) 10.3%
CC(C)(C)NC(=O)NC(=O)CSc1nnc(-c2ccccc2F)n1N 11.7%
CC1(C)CC(O)C(C(O)c2cccc([N+](=O)[O-])c2)C(C)(C)N1 (configuration not stated) -4.29%
COC(=O)C1=C(C)N(Cc2ccco2)C(=O)/C1=C\c1ccc([N+](=O)[O-])cc1 40.1%
CCOc1cc(/C=C2\C(=O)N(Cc3ccc(C)cc3)C(C)=C2C(=O)OC)ccc1O 13.1%
COC(=O)C1=C(C)N(Cc2ccc(C)cc2)C(=O)/C1=C\c1ccc(O)c(OC)c1 -0.65%
COC(=O)C1=C(C)N(CCc2ccc(OC)c(OC)c2)C(=O)/C1=C\c1ccc(O)cc1 27.5%
Cc1cccc(C(C)C)c1NC(=O)COC(=O)c1cc2ccccc2oc1=O 4.05%
CCOC(=O)C1CCN(C(=O)Cn2nc(C)n3nc(-c4ccc(OC)cc4)cc3c2=O)CC1 4.91%
CCOC(=O)C(O)(CC(=O)c1ccc(Cl)cc1)C(=O)OCC 3.02%
OCCn1c(-c2ccccc2)csc1=Nc1ccccc1 7.22%
CCn1c(-c2ccccc2)csc1=Nc1ccc(S(=O)(=O)O)cc1 9.33%
CCOC(=O)CC1CCCCN1C(=O)CCCn1nnnc1CN1CCOCC1 (configuration not stated) 7.71%
Cc1ccc(OCC(=O)N2CCN(C(=O)c3ccc([N+](=O)[O-])cc3)CC2)cc1 4.34%
CCOC(=O)N1CCN(C(=O)COc2ccc([N+](=O)[O-])cc2)CC1 -2.93%
Cc1cccc(OCC(=O)N2CCN(C(=O)Cc3ccccc3)CC2)c1 8.65%
O=C(COc1ccc2ccccc2c1)N1CCCC1 7.41%
O=C(COc1ccc2ccccc2c1)N1CCN(C(=O)c2cccnc2)CC1 8.31%
Cc1cccc(OCC(=O)N2CCN(C(=O)COc3ccc(Cl)cc3)CC2)c1 9.73%
CCn1ccnc1CN(C)C(=O)C1CCC(=O)N(Cc2cccc(C(F)(F)F)c2)C1 (configuration not stated) 4.11%
COc1cc(NC(=O)COC(=O)CNS(=O)(=O)c2ccc(F)c(F)c2F)cc(OC)c1 9.27%
COc1ccc(-n2nc(C(=O)NCC(=O)NCCN(C)C)c3ccccc3c2=O)c(OC)c1 8.96%
Cc1nn(C)cc1CNC(=O)/C=C/c1cnn(C)c1 -2.3%
O=[N+]([O-])c1ccc(N2CCCCC2)nc1N1CCCCC1 2.43%
O=C(COC(=O)C1CCN(c2ccc(C(F)(F)F)cn2)CC1)NCc1ccccc1 2.35%
CC12CCC(=O)N1C(C(=O)OCC(=O)Nc1ccc(S(N)(=O)=O)cc1)CS2 (configuration not stated) 0.82%
N#Cc1ccc(-c2csc(NC(=O)c3ccc(N4C(=O)CCC4=O)cc3)n2)cc1 6.12%
O=c1/c(=C/c2cccc3ccccc23)sc2ncnn12 17.9%
CCCCOc1ccc(/C=c2\sc3ncnn3c2=O)cc1 8.68%
CN1CCN(C(=O)CN(C)S(=O)(=O)c2cc(Cl)ccc2Cl)CC1 1.86%
COc1ccccc1CNCc1ccc(C)cc1 7.48%
O=C1CN(C(=O)CNCc2ccccc2)c2ccccc2N1 23.4%
O=C(CNCc1ccco1)Nc1ccccc1-n1cccc1 12.8%
COc1ccc(CNCC(=O)Nc2ccccc2-n2cccc2)cc1 36.5%
COc1ccccc1CNC(=O)Cc1ccc(C)cc1 4.63%
COc1ccccc1CNCC(=O)Nc1ccc(C(F)(F)F)cc1 25%
COc1ccccc1CNC(=O)CNC(=O)N1CC(=O)Nc2ccccc21 10.5%
COc1ccccc1CNCC(=O)Nc1ccc(C#N)cc1 31.8%
O=CNc1ccccc1Oc1ccccc1 8.55%
Cc1ccc(N(C(=O)c2snc(C(N)=O)c2N)C(C(=O)NC2CCCC2)c2ccc(C)o2)cc1 (configuration not stated) 2.21%
CC(=O)c1ccc(NC(=O)CSc2nnc(C3CC3)n2C)cc1 -6.69%
O=C(CSc1cn(CCNC(=O)c2ccc3ccccc3c2)c2ccccc12)NCc1ccco1 11.1%
CC(C)C(=O)Nc1ccc2c(c1)nc1n2CCSC1 5.79%
CC1CCN(CC(O)COc2ccc(OCC(O)CN3CCC(C)CC3)cc2)CC1 (configuration not stated) 15.7%
Cc1ccccc1OCC(O)CN1CCC(C)CC1 (configuration not stated) 8.53%
Cn1ccnc1C(=O)c1cc(SCC(=O)N2CCOCC2)nc2ccccc12 -0.39%
S=C1SC2(CCCCCC2)NC2=C1CCCCC2 8.68%
CCOC(=O)CCSc1nc(C)c2cc(C)ccc2n1 5.59%
Cc1c(O)ccc2c(=O)c(Oc3ccccc3)coc12 9.78%
Cc1ccc(Oc2coc3cc(OC(=O)c4cccs4)ccc3c2=O)cc1 1.09%
CC1NC(=O)c2cc3ccccc3cc2-n2c1nc1cc(Cl)ccc1c2=O (configuration not stated) 9.82%
CC(Oc1ccc(Cl)cc1)C(=O)Nc1ccccc1N1CCOCC1 (configuration not stated) 2.3%
NN1C(=O)/C(=C2/Sc3ccccc3N2CCCS(=O)(=O)O)SC1=S 12.5%
CCN1/C(=C2/SC(=S)NC2=O)Sc2ccccc21 1.71%
CCOC(=O)N1CCN(S(=O)(=O)c2c(C)nc3sccn3c2=O)CC1 8.06%
COc1ccc(C=C2CS(=O)(=O)CC(=Cc3ccc(OC)cc3)C2=O)cc1 8.37%
O=C1/C(=C\c2ccc([N+](=O)[O-])cc2)CCc2ccccc21 2.14%
O=[N+]([O-])c1ccc(N2CCN(S(=O)(=O)c3ccc(Cl)c(Cl)c3)CC2)cc1NCCN1CCOCC1 -6.11%
COc1ccccc1NC(=O)c1cc2ccc(O)cc2o/c1=N\O 16.6%
COc1ccc2o/c(=N\O)c(C(=O)Nc3ccc(C)cc3)cc2c1 6.76%
